MARV entry inh = inhibitors of Marburg virus binding or cell entry; Marburg virus pseudotyped entry inhibition, cell reporter; AID 540276; Potency, µM (titrated, usually from 37.8 µM), usual class: inhibitors; 1.8% of 300,000 active; calls by dose curve; tested in HEK293 cells
AMA1-RON2 inh = inhibitors of Plasmodium falciparum AMA1-RON2 interaction; Potency, µM (highest dose often 58.2 µM), hits mostly inhibitors; 0.2% of 360,000 active; AlphaScreen AMA1-biotinylated RON2 peptide binding; active = well fitted inhibition curve with a large enough effect; inconclusive = small, poorly fitted or top-dose-only effect; inactive = no such curve, though single readings can be large or run the other way; note: nearly all actives have a fitted effect of over 45% in size
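AMA1 (3D7) with his tag at 25 nM final met compounds first, then biotinylated RON2 peptide at 25 nM; detection used donor plus acceptor beads, 10 µg/mL apiece, read by AlphaScreen after 30 min at room temperature.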
LASV entry inh = blocks Lassa virus binding to or entry into cells; Lassa virus pseudotype entry inhibition, cell reporter; Potency, µM (highest dose often 37.9 µM), usual class: inhibitors; 1.2% of 300,000 active; AID 540256; calls by dose curve; tested in HEK293 cells; note: nearly all actives have a fitted effect of over 50% in size
CHX counter = counter-screen hit for Shiga toxin inhibitors, cycloheximide; 12% of 300,000 active; AID 2314; max response, %; cell reporter, cycloheximide protein synthesis inhibition counterscreen; in the data active = max response mostly above about 13%, no sharp cut-off; inactive = mostly below about 14%; note: read at 38.3 µM for the half of the compounds with a filed dose
Shiga inhibitor = Shiga toxin inhibition | AID 2315 | Vero cells, Shiga toxin protein synthesis inhibition reporter | 9.2% of 290,000 active | inhibition, % at 38.7 µM; in the data active = inhibition mostly above about 28%, no sharp cut-off; inactive = mostly below about 43%
Each line names hits and unclear results; the compound was inactive in the other large screens; ! = not confirmed by another sample. Shown is part of a subset that was picked to be rich in hits.

O=C(Nc1ccccc1)Nc1ccc2snnc2c1	MARV entry inh inconclusive, CHX counter 41, Shiga inhibitor 58
Cc1cccc(Cc2cnc(NC(=O)c3ccc(C)o3)s2)c1	MARV entry inh inconclusive, CHX counter 35, Shiga inhibitor 71
O=c1[nH]c2ccccc2n1CCCN1CCC(n2c(=O)[nH]c3cc(Cl)ccc32)CC1	MARV entry inh 11µM!, LASV entry inh inconclusive
O=C(Cn1ccn(-c2ccc(F)cc2)c(=O)c1=O)Nc1ccccc1C(F)(F)F	none (no result: MARV entry inh, AMA1-RON2 inh, CHX counter, Shiga inhibitor)
COc1cc(OC)c2c(-c3cccc(/C=C/c4ccc(F)cc4)c3)cc(=O)oc2c1	CHX counter 50, Shiga inhibitor active (no result: MARV entry inh, LASV entry inh)
COc1ccc(NC(=O)c2cc3c(s2)-c2c(C)cccc2OC3)c(OC)c1	none (no result: AMA1-RON2 inh, LASV entry inh, CHX counter, Shiga inhibitor)
COc1ccc(OC)c(NC(=O)Nc2cnccn2)c1	CHX counter 16
CC1CCN(C(=O)c2ccc3c(c2NCCO)C(=O)c2ccccc2C3=O)CC1	AMA1-RON2 inh inconclusive
O=C(CCC(F)(F)F)N1CCCC(N2CCN(c3cccc(Cl)c3)CC2)C1 (stereo not given)	none (no result: MARV entry inh, LASV entry inh, CHX counter, Shiga inhibitor)
O=C(/C=C\Nc1ccc2c(c1)OCO2)c1ccccn1	MARV entry inh inconclusive, LASV entry inh 0.447µM
O=[N+]([O-])c1ccc(O)c(C2=NNC(c3ccccc3F)C2)c1 (stereo not given)	MARV entry inh inconclusive, LASV entry inh inconclusive, CHX counter 40, Shiga inhibitor 84
COc1cc(/C=N/NC(=O)NC2CCCCC2)ccc1O	LASV entry inh inconclusive, CHX counter 14.3, Shiga inhibitor 43.3
C/C(=N\NC(=O)c1nn(C)c(C)c1Br)c1cccc(NC(=O)c2ccoc2C)c1	CHX counter 46, Shiga inhibitor 24
COc1ccc(NC(=O)CN2C(=O)CSC(C)C2=O)c(OC)c1 (stereo not given)	none
c1ccc(CSc2ccc(-c3cccnc3)nn2)cc1	MARV entry inh inconclusive, CHX counter 32, Shiga inhibitor 98
COc1ccccc1NC(=O)c1ccc(CN2CCOCC2)cc1	none
O=C1NC(=O)N(c2ccccc2)C(=O)/C1=C/c1coc2ccc(O)cc2c1=O	CHX counter 24, Shiga inhibitor 28 (no result: MARV entry inh, LASV entry inh)
COc1ccc(/C=C/C(=O)NCCCN2CCCC2)cc1	none (no result: MARV entry inh, LASV entry inh)
CC(NC(=O)c1cc(COc2ccc3ncccc3c2)on1)c1ccc(F)cc1 (stereo not given)	none (no result: MARV entry inh, LASV entry inh)
Cc1ccc(Cc2nc3ccccc3nc2SCC(=O)NCCc2ccccc2)cc1	none (no result: MARV entry inh, AMA1-RON2 inh, CHX counter, Shiga inhibitor)
Cc1cccc(NC2=C(NCCO)C(=O)c3ccccc3C2=O)c1	AMA1-RON2 inh inconclusive
CC(=O)c1ccc(OCc2cc(C(=O)N(C)Cc3ccccn3)no2)cc1	LASV entry inh inconclusive, CHX counter 62, Shiga inhibitor 52
CCOC(=O)C(=NCC1CCCO1)NNc1ccccc1Cl (stereo not given)	none
C=CCn1c(CCNC(=O)c2cccs2)nnc1SCC(=O)c1ccc(Br)cc1	MARV entry inh inconclusive
COc1ccc(-c2nc3ccccc3o2)cc1NC(=O)c1ccc(-c2cccc(Cl)c2C)o1	none (no result: MARV entry inh, AMA1-RON2 inh, CHX counter, Shiga inhibitor)
CC(C)c1ccc(NC(=O)C(C)N(c2ccccc2)S(C)(=O)=O)cc1 (stereo not given)	none (no result: AMA1-RON2 inh, CHX counter, Shiga inhibitor)
Cc1[nH]nc(Sc2ccccn2)c1[N+](=O)[O-]	LASV entry inh inconclusive, Shiga inhibitor 44
COCCNC(=S)Nc1ccc(Cl)c(Cl)c1	CHX counter 14.6
CN(C(=O)c1ccc(NC(=O)Cc2cccc(NC(=O)C3CCN(C(=O)c4ccccc4)CC3)c2)cc1)C1CCCC1	none (no result: MARV entry inh, LASV entry inh, CHX counter, Shiga inhibitor)
O=C(CSc1nc2c(c(=O)n1-c1ccccc1)SCC2)NCC1CCCO1 (stereo not given)	none
Cc1ccc(NC(=O)c2ccn(C)n2)c(Br)c1	MARV entry inh inconclusive, LASV entry inh inconclusive, CHX counter 81, Shiga inhibitor 163
Cc1ccccc1CNc1ccc(C(CC(N)=O)NC(=O)c2ccccc2)cc1[N+](=O)[O-] (stereo not given)	none (no result: MARV entry inh, LASV entry inh)
CCN1CCN(c2ccc(S(=O)(=O)N3CCCCC3)cc2NC(=O)/C=C/c2ccc(Cl)cc2)CC1	MARV entry inh inconclusive, LASV entry inh 18µM (no result: CHX counter, Shiga inhibitor)
COC(=O)Nc1nnc(COc2ccccc2)s1	none
O=C(O)C(=Cc1ccccc1[N+](=O)[O-])c1ccc2c(c1)OCO2	none (no result: MARV entry inh, LASV entry inh, CHX counter, Shiga inhibitor)
CCOc1ccc(NC(=S)N2CCC(c3ccc(C)cc3)C2)cc1 (stereo not given)	none (no result: MARV entry inh, LASV entry inh)
Cc1cc(C(=O)CN2C(=O)NC3(CCCc4sccc43)C2=O)c(C)n1-c1ccccc1 (stereo not given)	LASV entry inh inconclusive, CHX counter 39, Shiga inhibitor 29
CCCCC(=O)OCC(=O)C1(O)Cc2c(O)c3c(c(O)c2C(OC2CC(NC(=O)C(F)(F)F)C(O)C(C)O2)C1)C(=O)c1c(OC)cccc1C3=O (stereo not given)	MARV entry inh inconclusive, LASV entry inh inconclusive (no result: CHX counter, Shiga inhibitor)
Cc1ccnc(NS(=O)(=O)c2cc(-c3cc(C)no3)ccc2C(C)C)c1	CHX counter 17, Shiga inhibitor 28 (no result: MARV entry inh, LASV entry inh)

High-throughput results deposited in PubChem by National Center for Advancing Translational Sciences (NCATS).
